Data: the supplement of paper PMC12067093, “Discovery and optimisation of a covalent ligand for TRIM25 and its application to targeted protein ubiquitination” (Chemical Science, 2025)
Targets with the largest changes are over-represented here; the source holds about 21,000 in all.

Compound: Cc1cc(ccc1-c1ccccc1)C(=O)N1CCCN(CC1)C(=O)CCl [compound 10]
Assay: probe-labelled cysteine peptide fold change vs DMSO (competition) (log2 fold change); higher = less target engagement (more negative = stronger competition)
Conditions: 10 µM; THP-1; incubation time: 4 h
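Also: competitive profiling in live THP-1 cells: cysteine peptides tagged with an iodoacetamide desthiobiotin (IA-DTB) probe, intensity after compound treatment relative to DMSO-treated cells.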

Sequence of UniProt Q9UBT6 (Q9UBT6 whole entry, looked up): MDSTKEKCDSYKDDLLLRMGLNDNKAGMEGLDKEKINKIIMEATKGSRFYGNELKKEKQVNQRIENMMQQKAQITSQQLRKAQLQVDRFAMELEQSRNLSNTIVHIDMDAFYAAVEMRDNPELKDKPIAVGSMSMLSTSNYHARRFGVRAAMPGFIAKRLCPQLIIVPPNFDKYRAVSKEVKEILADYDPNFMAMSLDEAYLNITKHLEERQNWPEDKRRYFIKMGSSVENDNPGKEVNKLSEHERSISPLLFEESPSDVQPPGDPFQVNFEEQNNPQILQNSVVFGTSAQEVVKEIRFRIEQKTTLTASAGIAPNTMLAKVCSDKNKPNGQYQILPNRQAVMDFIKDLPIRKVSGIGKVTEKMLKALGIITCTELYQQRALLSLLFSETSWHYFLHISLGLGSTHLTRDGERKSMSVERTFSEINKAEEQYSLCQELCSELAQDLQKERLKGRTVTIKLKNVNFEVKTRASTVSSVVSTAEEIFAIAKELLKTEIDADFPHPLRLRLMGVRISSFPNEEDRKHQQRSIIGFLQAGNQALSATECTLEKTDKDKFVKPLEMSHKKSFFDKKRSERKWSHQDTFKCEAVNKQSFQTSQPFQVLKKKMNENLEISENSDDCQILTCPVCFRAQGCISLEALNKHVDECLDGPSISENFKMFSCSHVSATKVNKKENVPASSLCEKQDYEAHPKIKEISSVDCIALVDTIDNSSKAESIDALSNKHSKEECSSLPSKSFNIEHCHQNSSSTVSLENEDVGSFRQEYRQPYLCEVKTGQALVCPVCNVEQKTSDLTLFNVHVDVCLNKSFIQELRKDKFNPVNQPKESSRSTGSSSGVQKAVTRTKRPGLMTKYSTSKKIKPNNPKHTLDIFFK
Sequence of UniProt Q13608 (Q13608 whole entry, looked up): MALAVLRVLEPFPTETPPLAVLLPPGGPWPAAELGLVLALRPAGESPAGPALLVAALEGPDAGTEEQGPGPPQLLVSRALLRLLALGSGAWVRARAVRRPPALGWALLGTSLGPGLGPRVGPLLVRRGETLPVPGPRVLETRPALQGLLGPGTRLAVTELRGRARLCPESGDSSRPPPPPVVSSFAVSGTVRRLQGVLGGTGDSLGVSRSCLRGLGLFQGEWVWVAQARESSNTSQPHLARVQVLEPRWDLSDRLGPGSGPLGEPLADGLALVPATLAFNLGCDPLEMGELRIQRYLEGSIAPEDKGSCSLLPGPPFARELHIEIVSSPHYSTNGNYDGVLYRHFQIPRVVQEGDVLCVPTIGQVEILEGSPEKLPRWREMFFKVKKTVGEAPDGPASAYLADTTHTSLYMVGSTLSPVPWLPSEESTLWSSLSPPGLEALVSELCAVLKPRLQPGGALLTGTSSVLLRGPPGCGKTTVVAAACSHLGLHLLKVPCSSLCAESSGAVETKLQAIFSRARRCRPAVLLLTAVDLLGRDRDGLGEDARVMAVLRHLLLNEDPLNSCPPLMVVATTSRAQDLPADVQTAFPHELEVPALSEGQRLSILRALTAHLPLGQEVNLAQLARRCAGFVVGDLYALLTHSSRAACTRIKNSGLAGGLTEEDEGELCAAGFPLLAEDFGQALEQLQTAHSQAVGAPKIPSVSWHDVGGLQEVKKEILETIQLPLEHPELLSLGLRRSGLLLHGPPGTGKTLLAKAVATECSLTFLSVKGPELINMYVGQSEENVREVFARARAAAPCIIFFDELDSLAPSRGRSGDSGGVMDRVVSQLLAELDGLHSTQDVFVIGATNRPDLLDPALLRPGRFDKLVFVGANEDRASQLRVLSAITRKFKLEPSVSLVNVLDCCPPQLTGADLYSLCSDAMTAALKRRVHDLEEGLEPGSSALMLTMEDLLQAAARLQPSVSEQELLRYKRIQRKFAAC
Sequence of UniProt Q99575 (Q99575 whole entry, looked up): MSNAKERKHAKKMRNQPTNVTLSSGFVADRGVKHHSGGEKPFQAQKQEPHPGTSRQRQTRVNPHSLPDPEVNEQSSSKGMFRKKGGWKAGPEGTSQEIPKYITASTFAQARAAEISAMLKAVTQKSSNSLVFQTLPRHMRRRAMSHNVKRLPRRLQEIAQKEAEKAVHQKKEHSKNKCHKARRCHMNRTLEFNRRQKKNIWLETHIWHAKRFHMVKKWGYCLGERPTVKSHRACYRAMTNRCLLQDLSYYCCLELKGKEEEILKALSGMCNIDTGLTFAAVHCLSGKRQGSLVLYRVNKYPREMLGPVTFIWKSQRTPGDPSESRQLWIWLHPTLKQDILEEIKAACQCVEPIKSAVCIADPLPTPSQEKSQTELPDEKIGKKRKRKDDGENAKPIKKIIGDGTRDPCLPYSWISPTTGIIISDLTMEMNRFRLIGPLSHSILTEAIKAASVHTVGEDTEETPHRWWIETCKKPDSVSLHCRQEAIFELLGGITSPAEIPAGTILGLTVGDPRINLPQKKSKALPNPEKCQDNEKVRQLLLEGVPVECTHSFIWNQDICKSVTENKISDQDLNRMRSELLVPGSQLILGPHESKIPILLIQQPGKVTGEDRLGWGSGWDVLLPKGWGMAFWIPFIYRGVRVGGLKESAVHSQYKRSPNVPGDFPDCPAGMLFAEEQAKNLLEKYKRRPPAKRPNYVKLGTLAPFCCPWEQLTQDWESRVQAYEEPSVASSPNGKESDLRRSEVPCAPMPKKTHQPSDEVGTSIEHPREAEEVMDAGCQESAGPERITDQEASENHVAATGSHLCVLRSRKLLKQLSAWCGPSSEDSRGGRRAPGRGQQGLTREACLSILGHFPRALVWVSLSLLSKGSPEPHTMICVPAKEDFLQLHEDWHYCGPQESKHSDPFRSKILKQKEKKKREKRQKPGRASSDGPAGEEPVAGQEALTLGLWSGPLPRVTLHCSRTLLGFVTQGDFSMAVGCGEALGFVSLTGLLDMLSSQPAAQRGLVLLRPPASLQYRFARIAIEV
Sequence of UniProt P16885 (P16885 whole entry, looked up): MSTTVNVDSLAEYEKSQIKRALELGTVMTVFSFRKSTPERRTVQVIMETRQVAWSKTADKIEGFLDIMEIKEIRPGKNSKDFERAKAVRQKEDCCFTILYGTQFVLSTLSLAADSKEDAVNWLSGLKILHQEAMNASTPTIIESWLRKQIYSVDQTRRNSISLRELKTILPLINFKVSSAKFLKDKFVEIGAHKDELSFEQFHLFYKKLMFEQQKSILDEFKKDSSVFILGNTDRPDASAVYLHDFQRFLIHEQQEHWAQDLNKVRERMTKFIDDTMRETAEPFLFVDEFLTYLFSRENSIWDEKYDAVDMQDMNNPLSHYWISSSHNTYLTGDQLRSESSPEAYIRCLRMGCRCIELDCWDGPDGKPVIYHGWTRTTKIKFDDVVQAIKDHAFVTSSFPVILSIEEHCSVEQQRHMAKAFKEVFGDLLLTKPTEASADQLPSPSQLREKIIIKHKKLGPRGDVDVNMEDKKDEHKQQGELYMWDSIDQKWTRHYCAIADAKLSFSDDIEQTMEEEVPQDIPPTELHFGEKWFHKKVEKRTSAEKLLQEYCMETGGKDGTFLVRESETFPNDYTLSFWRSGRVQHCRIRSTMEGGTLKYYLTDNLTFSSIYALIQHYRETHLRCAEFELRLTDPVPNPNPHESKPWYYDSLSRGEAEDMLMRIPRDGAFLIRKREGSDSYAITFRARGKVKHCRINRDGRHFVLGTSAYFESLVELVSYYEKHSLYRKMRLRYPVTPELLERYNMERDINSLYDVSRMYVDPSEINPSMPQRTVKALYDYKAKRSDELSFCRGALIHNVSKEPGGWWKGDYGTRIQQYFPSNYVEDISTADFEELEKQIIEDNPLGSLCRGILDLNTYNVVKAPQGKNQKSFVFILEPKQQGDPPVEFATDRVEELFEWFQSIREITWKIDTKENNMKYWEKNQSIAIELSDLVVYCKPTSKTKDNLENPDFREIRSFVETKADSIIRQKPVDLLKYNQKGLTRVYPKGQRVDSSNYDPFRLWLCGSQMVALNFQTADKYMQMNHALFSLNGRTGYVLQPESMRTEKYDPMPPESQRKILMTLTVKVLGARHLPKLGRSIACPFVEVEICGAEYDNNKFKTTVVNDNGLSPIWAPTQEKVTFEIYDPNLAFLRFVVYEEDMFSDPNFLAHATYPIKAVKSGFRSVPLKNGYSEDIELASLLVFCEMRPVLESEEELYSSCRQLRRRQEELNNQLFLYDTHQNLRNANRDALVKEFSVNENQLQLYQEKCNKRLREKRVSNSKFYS
Sequence of UniProt P48739 (P48739 whole entry): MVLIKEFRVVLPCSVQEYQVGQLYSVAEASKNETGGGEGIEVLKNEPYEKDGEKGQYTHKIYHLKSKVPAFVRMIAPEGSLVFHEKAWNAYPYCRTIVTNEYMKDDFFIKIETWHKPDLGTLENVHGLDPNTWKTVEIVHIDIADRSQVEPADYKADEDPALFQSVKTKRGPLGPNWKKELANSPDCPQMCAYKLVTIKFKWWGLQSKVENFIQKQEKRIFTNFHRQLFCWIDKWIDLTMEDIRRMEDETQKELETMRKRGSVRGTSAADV
Sequence of UniProt Q9NY27 (Q9NY27 whole entry, looked up): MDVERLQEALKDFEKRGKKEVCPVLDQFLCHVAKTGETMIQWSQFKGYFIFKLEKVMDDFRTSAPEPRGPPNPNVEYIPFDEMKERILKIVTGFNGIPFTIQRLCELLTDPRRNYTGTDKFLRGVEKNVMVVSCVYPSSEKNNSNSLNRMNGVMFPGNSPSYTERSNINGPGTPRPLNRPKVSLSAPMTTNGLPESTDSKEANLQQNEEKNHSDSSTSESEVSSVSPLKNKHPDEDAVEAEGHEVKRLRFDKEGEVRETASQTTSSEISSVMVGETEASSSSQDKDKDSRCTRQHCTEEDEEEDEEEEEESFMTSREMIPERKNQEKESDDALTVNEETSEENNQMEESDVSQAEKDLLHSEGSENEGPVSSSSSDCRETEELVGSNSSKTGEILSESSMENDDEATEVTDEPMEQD
Sequence of UniProt Q7RTV0 (Q7RTV0 whole entry, looked up): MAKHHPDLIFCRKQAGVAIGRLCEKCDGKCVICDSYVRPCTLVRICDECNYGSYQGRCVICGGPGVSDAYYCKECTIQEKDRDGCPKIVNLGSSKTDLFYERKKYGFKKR

For “POLK_Q9UBT6_545_SIIGFLQAGNQALSATECTLEK (UniProt Q9UBT6)”, which “probe-labelled cysteine peptide fold change” value is on record?
The value was -0.695.

“POP1_Q99575_745_RSEVPCAPMPK (UniProt Q99575)” was tested. Which “probe-labelled cysteine peptide fold change” value did it give?
The value was -0.238.

Which “probe-labelled cysteine peptide fold change” value does the source give for “PITPNB_P48739_13_VVLPCSVQEYQVGQLYSVAEASK (UniProt P48739)” here?
The value was -0.0113.

“PPP4R2_Q9NY27_30_EVCPVLDQFLCHVAK (UniProt Q9NY27)” was tested. Which “probe-labelled cysteine peptide fold change” value did it give?
Its value is 0.0564.

With “PDIA4_P13667_555+558_DVLIEFYAPWCGHCK<|>PDIA3_P30101_406+409_DVLIEFYAPWCGHCK (UniProt P30101+P13667)” as the target, how does the “probe-labelled cysteine peptide fold change” value read?
The value was -0.251.

“PLCG2_P16885_791_SDELSFCR (UniProt P16885)” was tested. Which “probe-labelled cysteine peptide fold change” value did it give?
Its value is -0.0321.

Which “probe-labelled cysteine peptide fold change” value does the source give for “PPM1E_Q8WY54_307_QEMFPHDPAEALCR (UniProt Q8WY54)” here?
The value was -0.144.

Which “probe-labelled cysteine peptide fold change” value does the source give for “PDIA4_P13667_91+94_DTVLLEFYAPWCGHCK (UniProt P13667)” here?
Its value is -0.227.

Which “probe-labelled cysteine peptide fold change” value does the source give for “PPP4C_P60510_130_QITQVYGFYDECLRK<|>PPP2CB_P62714_133_QITQVYGFYDECLRK<|>PPP2CA_P67775_133_QITQVYGFYDECLRK (UniProt P67775+P62714+P60510)” here?
Its value is 0.0312.

“PCCA_P05165_398_INGWAVECR (UniProt P05165)” was tested. Which “probe-labelled cysteine peptide fold change” value did it give?
Its value is 0.181.

“PCDH17_O14917_335_DLGPNPIPAHCK (UniProt O14917)” was tested. Which “probe-labelled cysteine peptide fold change” value did it give?
Its value is -0.0867.

For “PIBF1_Q8WXW3_334_CAHEEDRLER (UniProt Q8WXW3)”, which “probe-labelled cysteine peptide fold change” value is on record?
Its value is 0.47.

Which “probe-labelled cysteine peptide fold change” value does the source give for “PPA1_Q15181_114_HTGCCGDNDPIDVCEIGSK (UniProt Q15181)” here?
The value was 0.105.

With “PEX6_Q13608_564_HLLLNEDPLNSCPPLMVVATTSR (UniProt Q13608)” as the target, how does the “probe-labelled cysteine peptide fold change” value read?
Its value is 0.0661.

Which “probe-labelled cysteine peptide fold change” value does the source give for “PIK3C2A_O00443_541_HLYQIEKPCK (UniProt O00443)” here?
Its value is -0.457.

Same assay, conditions: 50 µM; THP-1; incubation time: 4 h

Which “probe-labelled cysteine peptide fold change” value does the source give for “POLR2A_P24928_451_HMCDGDIVIFNR (UniProt P24928)” here?
Its value is -0.107.

Which “probe-labelled cysteine peptide fold change” value does the source give for “PML_P29590_140+143_ESADFWCFECEQLLCAK (UniProt P29590)” here?
The value was -0.116.

Which “probe-labelled cysteine peptide fold change” value does the source give for “PDIA4_P13667_555_DVLIEFYAPWCGHCK<|>PDIA3_P30101_406_DVLIEFYAPWCGHCK (UniProt P30101+P13667)” here?
The value was -1.09.

For “POLR2K_P53803_22_QQPMIYICGECHTENEIK (UniProt P53803)”, which “probe-labelled cysteine peptide fold change” value is on record?
Its value is -0.286.

For “PLA2G4C_Q9UP65_351_KTGICASK (UniProt Q9UP65)”, which “probe-labelled cysteine peptide fold change” value is on record?
The value was -1.38.

Which “probe-labelled cysteine peptide fold change” value does the source give for “PCCB_P05166_291_DFFNYLPLSSQDPAPVRECHDPSDR (UniProt P05166)” here?
Its value is -0.454.

How did the “probe-labelled cysteine peptide fold change” value turn out when “PPP1CC_P36873_140_IYGFYDECKR<|>PPP1CA_P62140_140_IYGFYDECKR (UniProt P62140+P36873)” was run?
Its value is 0.0296.

How did the “probe-labelled cysteine peptide fold change” value turn out when “PGK1_P00558_367+379_GCITIIGGGDTATCCAK (UniProt P00558)” was run?
The value was -0.173.

“PDLIM4_P50479_258_CGHGIVGTIVK (UniProt P50479)” was tested. Which “probe-labelled cysteine peptide fold change” value did it give?
The value was -0.546.

With “PREX1_Q8TCU6_1173_DSYSECNSNR (UniProt Q8TCU6)” as the target, how does the “probe-labelled cysteine peptide fold change” value read?
The value was 1.39.

Which “probe-labelled cysteine peptide fold change” value does the source give for “PLBD2_Q8NHP8_492_YNDFLHDPLSLCK (UniProt Q8NHP8)” here?
Its value is -0.267.

“PHF5A_Q7RTV0_46_ICDECNYGSYQGR (UniProt Q7RTV0)” was tested. Which “probe-labelled cysteine peptide fold change” value did it give?
Its value is -0.327.

Which “probe-labelled cysteine peptide fold change” value does the source give for “PDSS2_Q86YH6_71_CLLSDELSNIAMQVR (UniProt Q86YH6)” here?
The value was -2.09.

For “PPP2R5A_Q15172_72_DATSNEQQELFCQK (UniProt Q15172)”, which “probe-labelled cysteine peptide fold change” value is on record?
Its value is -0.096.

“PKN3_Q6P5Z2_131_QGAENMTHTCASGTPK (UniProt Q6P5Z2)” was tested. Which “probe-labelled cysteine peptide fold change” value did it give?
The value was -0.199.

“POLK_Q9UBT6_545_SIIGFLQAGNQALSATECTLEK (UniProt Q9UBT6)” was tested. Which “probe-labelled cysteine peptide fold change” value did it give?
Its value is -0.377.

With “POP1_Q99575_745_RSEVPCAPMPK (UniProt Q99575)” as the target, how does the “probe-labelled cysteine peptide fold change” value read?
The value was -0.307.

With “PITPNB_P48739_13_VVLPCSVQEYQVGQLYSVAEASK (UniProt P48739)” as the target, how does the “probe-labelled cysteine peptide fold change” value read?
The value was 0.103.

With “PPP4R2_Q9NY27_30_EVCPVLDQFLCHVAK (UniProt Q9NY27)” as the target, how does the “probe-labelled cysteine peptide fold change” value read?
The value was -0.311.

How did the “probe-labelled cysteine peptide fold change” value turn out when “PDIA4_P13667_555+558_DVLIEFYAPWCGHCK<|>PDIA3_P30101_406+409_DVLIEFYAPWCGHCK (UniProt P30101+P13667)” was run?
The value was -1.15.

Which “probe-labelled cysteine peptide fold change” value does the source give for “PLCG2_P16885_791_SDELSFCR (UniProt P16885)” here?
The value was -0.0713.

“PPM1E_Q8WY54_307_QEMFPHDPAEALCR (UniProt Q8WY54)” was tested. Which “probe-labelled cysteine peptide fold change” value did it give?
Its value is -0.28.

Which “probe-labelled cysteine peptide fold change” value does the source give for “PDIA4_P13667_91+94_DTVLLEFYAPWCGHCK (UniProt P13667)” here?
Its value is -1.17.

For “PPP4C_P60510_130_QITQVYGFYDECLRK<|>PPP2CB_P62714_133_QITQVYGFYDECLRK<|>PPP2CA_P67775_133_QITQVYGFYDECLRK (UniProt P67775+P62714+P60510)”, which “probe-labelled cysteine peptide fold change” value is on record?
Its value is -0.109.

Which “probe-labelled cysteine peptide fold change” value does the source give for “PCCA_P05165_398_INGWAVECR (UniProt P05165)” here?
The value was 0.357.

“PCDH17_O14917_335_DLGPNPIPAHCK (UniProt O14917)” was tested. Which “probe-labelled cysteine peptide fold change” value did it give?
The value was -0.403.

“PIBF1_Q8WXW3_334_CAHEEDRLER (UniProt Q8WXW3)” was tested. Which “probe-labelled cysteine peptide fold change” value did it give?
Its value is 1.41.

How did the “probe-labelled cysteine peptide fold change” value turn out when “PPA1_Q15181_114_HTGCCGDNDPIDVCEIGSK (UniProt Q15181)” was run?
The value was 0.181.

With “PEX6_Q13608_564_HLLLNEDPLNSCPPLMVVATTSR (UniProt Q13608)” as the target, how does the “probe-labelled cysteine peptide fold change” value read?
The value was 0.052.

With “PIK3C2A_O00443_541_HLYQIEKPCK (UniProt O00443)” as the target, how does the “probe-labelled cysteine peptide fold change” value read?
The value was -1.29.
